Assay results as given in the supplement of paper PMC3334620.
The full ranking holds about 33,000 sequences; the median of “E-score (-0.5 to 0.5)” is about -0.012, and the highest 2% start at about 0.29. Shown is part of a subset that was picked to be rich in the highest values.

biological target: T1, Ybr033w (UniProt P38073); assay: PBM E-score (8-mer binding enrichment) (E-score (-0.5 to 0.5)); higher = stronger / more preferred TF binding; conditions: protein concentration: 200 nM; construct: GST-full length
T1 sequence: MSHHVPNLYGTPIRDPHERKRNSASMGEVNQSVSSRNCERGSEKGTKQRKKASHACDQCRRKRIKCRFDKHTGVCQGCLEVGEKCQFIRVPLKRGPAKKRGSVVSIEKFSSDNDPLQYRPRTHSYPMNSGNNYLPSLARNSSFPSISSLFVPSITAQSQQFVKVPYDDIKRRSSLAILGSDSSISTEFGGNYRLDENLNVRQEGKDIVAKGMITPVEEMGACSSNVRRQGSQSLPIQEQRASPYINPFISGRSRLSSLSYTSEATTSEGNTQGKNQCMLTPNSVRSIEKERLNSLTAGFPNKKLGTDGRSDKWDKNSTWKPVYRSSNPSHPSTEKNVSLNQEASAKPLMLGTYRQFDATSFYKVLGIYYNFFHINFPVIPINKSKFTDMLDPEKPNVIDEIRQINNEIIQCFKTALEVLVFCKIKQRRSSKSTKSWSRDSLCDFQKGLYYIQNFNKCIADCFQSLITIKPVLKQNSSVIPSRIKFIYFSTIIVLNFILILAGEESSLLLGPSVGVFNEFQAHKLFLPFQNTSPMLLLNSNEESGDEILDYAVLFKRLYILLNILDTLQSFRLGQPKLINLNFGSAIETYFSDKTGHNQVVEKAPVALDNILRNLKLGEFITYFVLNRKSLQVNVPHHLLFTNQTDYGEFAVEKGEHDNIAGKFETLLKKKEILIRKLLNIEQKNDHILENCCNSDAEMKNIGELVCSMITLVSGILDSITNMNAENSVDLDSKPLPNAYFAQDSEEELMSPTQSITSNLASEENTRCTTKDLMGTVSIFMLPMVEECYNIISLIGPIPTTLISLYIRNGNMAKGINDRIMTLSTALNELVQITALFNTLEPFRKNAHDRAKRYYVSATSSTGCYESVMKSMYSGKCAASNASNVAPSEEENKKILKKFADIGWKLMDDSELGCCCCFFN
Procedure: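 Universal 'all 10-mer' protein binding microarrays (Agilent AMADID 015681) probed with GST-tagged S. cerevisiae TFs (full-length or DBD) made by in vitro transcription/translation (PURExpress), about 100-200 nM. Bound TF was detected with fluorescent anti-GST. Each ungapped 8-mer (which stands for itself and its reverse complement) is scored by the PBM enrichment score (E-score), a modified Wilcoxon-Mann-Whitney statistic from -0.5 to +0.5, computed with the Universal PBM Analysis Suite. Scale: above 0.35 generally sequence-specific binding.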

Sequence	PBM E-score
ACATTCCC	0.0614
AGAATAAA	0.312
ACGGTATG	-0.0502
ATAAAAAG	0.316
AGGCAACT	0.174
AGAATTAC	0.181
ATAATGAT	0.203
TATTCTGA	0.0151
AGACAGGA	0.246
CGTAATTA	0.29
CATAATAA	0.131
AAAATTCA	0.359
CAACGTTG	0.156
AAATTCCA	0.258
ATTAGTTA	0.344
AGCACTTC	0.0586
CCGTCGCC	-0.247
ATTATGTA	0.312
ATAAATCA	0.223
AGGATGAA	0.187
GAAATTGA	0.289
GTTATCCA	0.0783
CCTTAGCG	-0.178
ACGGAACT	0.0148
CGATCTAC	-0.0159

Sequence	PBM E-score
AAACTCAT	0.274
ATTGAATA	0.305
AACAAATC	0.315
CGCGAAGC	0.0254
ATAGGTAG	0.0525
ATCTACCC	0.0482
AAAGAGAC	-0.0019
CTAATAAA	0.28
ACTATTTG	0.248
CACTTATA	0.176
TATGTTAA	0.238
TACAGATA	0.291
ATGCTTCA	0.0658
CCGTTGCG	-0.192
TAACTATA	0.242
CAAACTTA	0.191
CAGGTAGA	-0.138
ATACAAAT	0.252
ATCTATCA	0.302
GGAATAAC	0.453
ATTTCTCC	0.404
CATTGTTC	0.31
AACATATA	0.298
AAGTTATG	0.206
AGTTAATG	0.216

Sequence	PBM E-score
TTGATAAA	0.368
TATTTAAA	0.301
GCATCACA	0.215
ATTTAGTC	0.0709
TGGAATAA	0.417
AGTGGCTG	-0.145
GACTTTAC	0.03
ATAAATTG	0.365
ATACAAAC	0.306
TTAAATAA	0.264
AAGGATTG	0.126
AATTAAGT	0.305
AAAGTACT	0.177
TCCAACGA	-0.0709
ATTAATTG	0.268
AATTTTCT	0.145
GAGCTGTA	-0.11
CATATACC	-0.165
CACCTTAC	-0.00385
TAAGATAA	-0.0896
AAATCGCT	-0.173
AGAATATA	0.134
CGTATAAC	0.0815
AGGACAAA	0.17
AGAGTGTG	-0.0636

Sequence	PBM E-score
GCCGTTTA	0.0411
ATATGAGC	-0.0174
GGGAATAC	-0.0369
ATATCCAT	0.196
AAATACTA	0.224
CGATAAAA	0.14
ATTCATTA	0.263
ATTCGAAA	0.12
AACGACAA	0.175
ATGAACAC	0.0659
CTGCAAAA	0.022
ATGGGGTG	-0.195
GTTATTAA	0.229
ACAATCCG	0.0606
AGAAGAAA	0.0907
CATATACA	0.324
AAAAAACA	0.242
CACTGGGA	-0.0293
GATAATCA	0.236
ATGGGAAA	0.0136
CAGCACTC	0.0472
AGGAAGAA	0.36
CGTCCTCC	-0.314
GGTGGAAA	-0.00937
AGAACTAT	0.275

Sequence	PBM E-score
AAATGGCA	0.101
ATGAGGGG	-0.206
AACGATGA	0.0671
GACTTATA	0.293
TGACTAAA	0.0305
CAGGGTGG	-0.234
CACTTTTC	0.255
ATAGAGCG	-0.117
ATAGATTA	0.329
AGTGTTGC	0.0949
ATTTAATG	0.244
TCGTCCAA	0.0311
CAATATTC	0.219
AATAAATA	0.378
ATTTTACC	0.362
AAATACTG	0.172
GAAATCCA	0.108
ACATGTTC	0.0642
AACACTCA	0.13
CGAACAAA	0.191
TGTATACA	0.341
AAGCCCTA	-0.124
TAGGAAAA	0.229
AGCTCTGG	-0.197
AACTAGAC	0.0442

Sequence	PBM E-score
ATTGAGTC	-0.0117
CTCTGCGA	-0.0389
AATAAAGT	0.265
CTTATTAC	0.115
ATATTACA	0.256
GTGGCTGA	-0.183
TGGATACA	0.0503
ATTCTTCA	0.129
CATTGTTA	-0.015
AGGAACAC	0.193
AAGATATC	0.117
ACCAAGTC	0.139
CATTACAA	0.19
TAGAAAGA	-0.0722
TACCAATA	0.0786
AAAATCAG	0.188
CCGAATAA	0.293
AAATTCCC	0.0364
AAAAGTTT	0.266
AACCATTC	0.166
ACCTGGGC	-0.362
AGGACAAC	0.0906
AATAATGA	0.247
CTGCGGTC	-0.262
AATTACGA	0.277

Sequence	PBM E-score
CCACTTCA	-0.0798
ACACACAT	0.117
ATTTTGTG	0.291
AATGCCAA	0.112
AATAATAT	0.388
CCCAAAAA	-0.19
GGTGAATA	0.127
TAATATCA	0.319
TAGATAAA	0.341
CCAAAGAG	-0.0366
AGATACAA	0.292
GGTAAATA	0.225
GTAATTAC	0.218
ATATTAAC	0.301
CTGCACCC	-0.204
CTAGAGGA	-0.102
GTAGGACA	0.012
AATCCGCA	0.119
ATAAAGTG	0.244
AATATGAC	0.109
AATCAGCT	0.185
CATCAAAA	0.108
CTCATCAG	0.0236
ACGGGCAT	-0.108
